Experimental data as given in PubChem BioAssay (Tox21).
Inconclusive results are not listed. Active and inactive are the calls of the source. Unless noted, calls come from the whole dose curve; as a rule, active = well fitted curve in the direction sought with a large enough effect in the repeat runs; inconclusive = weak or mixed curves; inactive = no such curve, though single readings can be large; an effect the other way counts as inactive or inconclusive.

How the values were obtained:
[1] = qHTS assay to identify small molecule agonists of the estrogen receptor alpha (ER-alpha) signaling pathway in the presence of an antagonist - cell viability counter screen (AID 1259386);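 note: cells exposed to compounds for 22 h at 37 °C before the viability read; nearly all actives have a fitted effect of over 30% in size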; note: potency is the fitted concentration of half-maximal effect; for activity change, negative = cytotoxicity: series mostly up to about 92 µM
Summary of the method: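 Viability counter screen using VM7Luc4E2 (full-length ER-alpha, four ERE-luciferase). The cells were treated with compounds alongside ICI-182,780 10.0nM for 22hr, and live-cell protease fluorescence was quantified with CellTiter-Fluor.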

[2] = molecular target: Progesterone receptor (Homo sapiens) (UniProt P06401); assay: qHTS assay to identify small molecule agonists of the progesterone receptor (PR) signaling pathway (AID 1346784; calls by dose curve; note: nearly all actives have a fitted effect of over 30% in size)
Progesterone receptor (Homo sapiens), sequence (P06401 whole entry, looked up): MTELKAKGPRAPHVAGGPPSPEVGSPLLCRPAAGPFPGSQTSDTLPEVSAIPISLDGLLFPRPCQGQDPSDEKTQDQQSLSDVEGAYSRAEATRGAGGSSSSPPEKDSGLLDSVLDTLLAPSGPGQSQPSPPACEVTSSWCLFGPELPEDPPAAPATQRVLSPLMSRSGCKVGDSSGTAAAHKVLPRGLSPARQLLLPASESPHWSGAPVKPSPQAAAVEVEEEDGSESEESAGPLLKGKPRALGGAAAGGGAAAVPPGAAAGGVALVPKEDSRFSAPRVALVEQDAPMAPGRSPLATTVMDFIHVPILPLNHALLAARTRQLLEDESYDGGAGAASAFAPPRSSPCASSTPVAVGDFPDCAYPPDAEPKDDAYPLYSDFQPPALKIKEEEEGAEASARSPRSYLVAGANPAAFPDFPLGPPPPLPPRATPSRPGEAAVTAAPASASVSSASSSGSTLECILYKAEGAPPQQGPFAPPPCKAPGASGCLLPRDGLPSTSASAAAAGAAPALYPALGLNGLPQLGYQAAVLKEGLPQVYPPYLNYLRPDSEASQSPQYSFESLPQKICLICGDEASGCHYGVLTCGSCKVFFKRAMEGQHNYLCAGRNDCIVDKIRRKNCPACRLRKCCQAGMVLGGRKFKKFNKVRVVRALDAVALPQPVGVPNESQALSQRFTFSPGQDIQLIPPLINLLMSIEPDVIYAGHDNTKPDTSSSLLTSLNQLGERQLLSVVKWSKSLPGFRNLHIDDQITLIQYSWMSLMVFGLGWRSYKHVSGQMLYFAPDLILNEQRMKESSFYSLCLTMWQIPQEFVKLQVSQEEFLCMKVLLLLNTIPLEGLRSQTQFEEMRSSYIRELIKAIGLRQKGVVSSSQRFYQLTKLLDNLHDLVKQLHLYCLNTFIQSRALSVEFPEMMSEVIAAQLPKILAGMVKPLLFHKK
Summary of the method: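 Reporter assay, GripTite PR-UAS-bla HEK 293T cells: 16 hr exposure to DMSO-dissolved compounds at 37C, 5% CO2, in steroid-depleted (2% charcoal-stripped FBS) medium; beta-lactamase measured by FRET fluorescence.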

[3] = qHTS assay to identify small molecule antagonists of the progesterone receptor (PR) signaling pathway - cell viability counter screen (AID 1346798); note: nearly all actives have a fitted effect of over 50% in size; note: potency is the fitted concentration of half-maximal effect; for activity change, negative = cytotoxicity: series mostly up to about 92 µM
Summary of the method: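 In the same plates used for the beta-lactamase readout, cell viability of compound- and R5020-treated PR-UAS-bla HEK293T cells (16 hr, 37C) was assessed by CellTiter-Glo luminescence.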

[4] = qHTS assay to identify small molecule agonists of the progesterone receptor (PR) signaling pathway - cell viability counter screen (AID 1346799; calls by dose curve; note: nearly all actives have a fitted effect of over 45% in size)
Summary of the method: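 Multiplexed viability read: CellTiter-Glo luminescence, 30 min RT, following LiveBLAzer FRET measurement on PR-UAS-bla HEK293T cells exposed to compounds 16 hr.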

[5] = qHTS assay to identify small molecule antagonists of the TGF-beta/Smad signaling pathway - cell viability counter screen (AID 1346824); note: nearly all actives have a fitted effect of over 50% in size; note: potency is the fitted concentration of half-maximal effect
Summary of the method: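 Cytotoxicity counter-screen run in the same wells as the beta-lactamase Smad reporter read: CellTiter-Glo luminescence after 30 min at room temperature. HEK 293T SBE-bla cells had 5 hr compound exposure at 37 C with TGF-beta1 (0.25 ng/mL stock).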

[6] = qHTS assay to identify small molecule agonists of the TGF-beta/Smad signaling pathway - cell viability counter screen (AID 1346829); note: nearly all actives have a fitted effect of over 45% in size; note: potency is the fitted concentration of half-maximal effect; for activity change, negative = cytotoxicity: top concentration of the series differs between compounds
Summary of the method: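 SBE-bla HEK 293T cells plated overnight, compound exposure 5 hr at 37 C. Viability read in the same wells by CellTiter-Glo luminescence after 30 min at room temperature, following the beta-lactamase read.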

[7] = molecular target: Thyrotropin-releasing hormone receptor (Homo sapiens) (UniProt P34981); assay: qHTS assay to identify small molecule antagonists of the thyrotropin-releasing hormone receptor (TRHR) signaling pathway (AID 1346877; active = well fitted inhibition curve with a large enough effect in the repeat runs, not every such curve was filed as active; note: series mostly up to about 51 µM)
Thyrotropin-releasing hormone receptor (Homo sapiens), sequence (P34981 whole entry, looked up): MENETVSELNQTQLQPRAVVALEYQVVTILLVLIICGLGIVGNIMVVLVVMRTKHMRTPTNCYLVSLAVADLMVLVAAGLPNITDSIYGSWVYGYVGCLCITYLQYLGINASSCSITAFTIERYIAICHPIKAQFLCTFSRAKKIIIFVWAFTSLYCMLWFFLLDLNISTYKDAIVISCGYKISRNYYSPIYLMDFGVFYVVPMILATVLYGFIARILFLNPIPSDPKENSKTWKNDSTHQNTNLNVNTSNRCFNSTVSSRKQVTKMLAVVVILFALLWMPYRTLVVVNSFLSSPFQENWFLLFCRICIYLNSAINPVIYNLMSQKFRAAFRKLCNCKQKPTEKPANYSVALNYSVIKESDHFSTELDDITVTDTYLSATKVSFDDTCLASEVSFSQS
Summary of the method: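 Following an 18 h incubation at 37 °C and a 2 h calcium dye load, TRHR-HEK293 cells were exposed to compound (5 min, room temperature) and challenged with TRH, 1 nM final.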

[8] = molecular target: Thyrotropin-releasing hormone receptor (Homo sapiens) (UniProt P34981); assay: qHTS assay to identify small molecule agonists of the thyrotropin-releasing hormone receptor (TRHR) signaling pathway (AID 1346891; calls by dose curve; note: series mostly up to about 58 µM)
Summary of the method: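 Readout was intracellular calcium fluorescence in TRHR-Hek293 cells. Cells were incubated 18 h, dye-loaded 2 h at 37 °C, and treated with compound in agonist mode.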

[9] = Human pregnane X receptor (PXR) small molecule agonists, qHTS cell viability counter screen (AID 1346977); note: nearly all actives have a fitted effect of over 50% in size; note: potency is the fitted concentration of half-maximal effect
Summary of the method: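 In each well, the PXR reporter HepG2 line was checked for viability: CellTiter-Fluor reagent added 23hr post-dosing, fluorescence read after 1hr incubation at 37C.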

[10] = Caspase-3/7 induction in CHO-K1 cells by small molecules, qHTS assay (AID 1346980); note: nearly all actives have a fitted effect of over 15% in size
Summary of the method: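 Luminescent Caspase-Glo 3/7 read (30min, room temperature) quantified apoptosis induction. Cells were wild-type CHO-K1, treated with compound for 17hr at 37 C and 5% CO2.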

[11] = Caspase-3/7 induction in HepG2 cells by small molecules, qHTS cell viability counter screen (AID 1346981); note: nearly all actives have a fitted effect of over 30% in size; note: potency is the fitted concentration of half-maximal effect; for activity change, negative = cytotoxicity: series mostly up to about 92 µM
Summary of the method: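 Viability determined by CellTiter-Fluor fluorescence in HepG2 wells also used for the luminescent Caspase-Glo 3/7 read. Compounds were present for 16 hr at 37 C, 5% CO2 before reagent addition.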

[12] = molecular target: Nuclear receptor subfamily 1 group I member 2 (Homo sapiens) (UniProt O75469); assay: Human pregnane X receptor (PXR) small molecule agonists, qHTS assay (AID 1346982); note: nearly all actives have a fitted effect of over 35% in size; note: potency is the fitted concentration of half-maximal effect
Nuclear receptor subfamily 1 group I member 2 (Homo sapiens), sequence (O75469 whole entry, looked up): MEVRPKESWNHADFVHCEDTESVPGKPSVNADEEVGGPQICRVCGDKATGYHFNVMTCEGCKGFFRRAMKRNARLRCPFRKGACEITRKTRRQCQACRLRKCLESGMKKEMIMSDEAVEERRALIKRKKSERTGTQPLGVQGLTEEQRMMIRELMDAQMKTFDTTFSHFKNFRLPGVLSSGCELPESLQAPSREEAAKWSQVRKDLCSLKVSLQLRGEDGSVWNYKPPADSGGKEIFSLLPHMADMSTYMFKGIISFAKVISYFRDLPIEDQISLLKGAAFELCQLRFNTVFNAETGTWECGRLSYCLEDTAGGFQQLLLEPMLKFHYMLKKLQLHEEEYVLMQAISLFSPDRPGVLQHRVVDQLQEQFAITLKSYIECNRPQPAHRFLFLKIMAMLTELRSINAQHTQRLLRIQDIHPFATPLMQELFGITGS
Summary of the method: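 Compound-induced hPXR transactivation of a CYP3A4 luciferase reporter was scored in HepG2 PXR-Luc cells over 24 hr at 37 C, 5% CO2, by luminescence.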

[13] = molecular target: Acetylcholinesterase (Homo sapiens) (UniProt P22303); assay: Acetylcholinesterase (AChE) small molecule antagonists: colormetric cell-based qHTS assay (AID 1347395; calls by dose curve; note: nearly all actives have a fitted effect of over 30% in size)
Acetylcholinesterase (Homo sapiens), sequence (P22303 whole entry, looked up): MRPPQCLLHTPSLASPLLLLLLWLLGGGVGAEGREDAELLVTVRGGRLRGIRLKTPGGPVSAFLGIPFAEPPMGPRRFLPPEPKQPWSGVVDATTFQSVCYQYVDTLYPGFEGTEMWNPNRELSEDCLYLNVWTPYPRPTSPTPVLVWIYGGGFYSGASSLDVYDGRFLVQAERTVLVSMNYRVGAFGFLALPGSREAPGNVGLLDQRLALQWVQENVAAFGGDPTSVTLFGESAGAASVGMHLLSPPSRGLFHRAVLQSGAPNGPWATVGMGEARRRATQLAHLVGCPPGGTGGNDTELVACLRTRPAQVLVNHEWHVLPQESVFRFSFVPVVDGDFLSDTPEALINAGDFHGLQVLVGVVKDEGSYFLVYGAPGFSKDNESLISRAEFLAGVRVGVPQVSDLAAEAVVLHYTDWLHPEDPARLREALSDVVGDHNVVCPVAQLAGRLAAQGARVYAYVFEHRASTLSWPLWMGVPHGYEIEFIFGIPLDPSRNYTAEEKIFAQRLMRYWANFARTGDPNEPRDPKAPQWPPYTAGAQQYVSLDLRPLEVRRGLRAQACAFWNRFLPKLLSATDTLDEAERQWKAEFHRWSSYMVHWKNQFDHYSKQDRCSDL
Summary of the method: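 After overnight attachment at 37 C, SH-SY5Y cells get 30 min compound exposure; detection cocktail (acetylthiocholine, DTNB) then incubates 90 min at 37 C, and absorbance reflects AChE-generated thiocholine.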

[14] = molecular target: Acetylcholinesterase (Homo sapiens) (UniProt P22303); assay: Acetylcholinesterase (AChE) small molecule antagonists: enzyme-based qHTS assay (AID 1347397; calls by dose curve; note: nearly all actives have a fitted effect of over 55% in size); settings: Potency: AChE enzyme activity inhibition
Summary of the method: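 Absorbance-based detection of thiocholine with DTNB served as the read-out. Recombinant human AChE was exposed to compound for 30 min at RT before a 10 min RT incubation with acetylthiocholine.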

[15] = qHTS assay to identify small molecule agonists of the TGF-beta/Smad signaling pathway (AID 1346859; active = well fitted activation curve with a large enough effect in the signal ratio in the repeat runs, not every such curve was filed as active; the % refers to the signal ratio; note: series mostly up to about 77 µM)
Summary of the method: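 Screening used HEK 293T SBE-bla cells at 4,000/well. Test agents: 5 hr, 37 C. Detection: FRET substrate, 2 hr RT, then excitation 405 nm with emissions at 460 and 530 nm.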

[16] = Caspase-3/7 induction in HepG2 cells by small molecules, qHTS assay (AID 1346978); note: nearly all actives have a fitted effect of over 15% in size
Summary of the method: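 Caspase-3/7 induction was measured by Caspase-Glo 3/7 luminescence (30 min, room temperature) after a 17 hr compound exposure of wild-type HepG2 cells seeded at 2,000 per well and pre-incubated 5 hr.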

[17] = Caspase-3/7 induction in CHO-K1 cells by small molecules, qHTS cell viability counter screen (AID 1346979); note: nearly all actives have a fitted effect of over 35% in size
Summary of the method: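 Following a 5hr settling period, CHO-K1 cells at 1,500 per well received DMSO-dissolved compounds. Cell viability was quantified 16hr later by CellTiter-Fluor fluorescence, measured after 1hr with reagent at 37C.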

[18] = molecular target: Nuclear receptor subfamily 1 group I member 2 (Rattus norvegicus) (UniProt Q9R1A7); assay: Rat pregnane X receptor (rPXR) activation by small molecules, qHTS assay (AID 1346983); settings: rPXR luciferase reporter cells, One-Glo luminescence, 24 h; max activation: stronger effect = higher value; note: nearly all actives have a fitted effect of over 20% in size
Nuclear receptor subfamily 1 group I member 2 (Rattus norvegicus), sequence (Q9R1A7 whole entry, looked up): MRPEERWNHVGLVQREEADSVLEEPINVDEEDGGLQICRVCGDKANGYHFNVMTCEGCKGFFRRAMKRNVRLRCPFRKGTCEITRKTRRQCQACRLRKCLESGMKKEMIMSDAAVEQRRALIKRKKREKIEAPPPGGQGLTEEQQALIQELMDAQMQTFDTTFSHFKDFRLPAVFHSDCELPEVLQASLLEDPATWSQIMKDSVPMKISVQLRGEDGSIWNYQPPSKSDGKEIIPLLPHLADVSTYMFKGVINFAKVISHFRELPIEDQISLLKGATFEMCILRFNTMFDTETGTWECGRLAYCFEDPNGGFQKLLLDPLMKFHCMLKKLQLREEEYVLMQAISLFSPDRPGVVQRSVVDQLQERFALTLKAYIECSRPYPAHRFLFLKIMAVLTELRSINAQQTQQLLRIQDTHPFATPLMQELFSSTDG
Summary of the method: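 Luminescent readout (One-Glo luciferase, 30 min room temperature) followed 24 hr compound treatment at 37 C of rPXR cells plated 2,000 per well and preincubated 5hr; qHTS format with compounds delivered in DMSO.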

[19] = molecular target: Nuclear receptor subfamily 1 group I member 2 (Homo sapiens) (UniProt O75469); assay: CYP3A4 induction through human pregnane X receptor (PXR) by small molecules, qHTS assay (AID 1346984); note: nearly all actives have a fitted effect of over 40% in size
Summary of the method: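 Readings come from a luciferase reporter: DPX-2 cells, which are HepG2 cotransfected with PXR and a CYP3A4-promoter construct, were exposed to test compounds for 24 h at 37C before One-Glo detection.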
% is set by controls: 0 for no effect and ±100 for the full control effect.

O=[Se]=O
active: Potency [1] 21.5 µM | Potency [5] 9.7 µM | Potency [6] 4.86 µM | Potency [9] 24.2 µM | Potency [11] 21.5 µM
inactive: Potency [2] | Potency [3] | Potency [4] | Potency [7] | Potency [8] | Potency [10] | Potency [12] | Potency [13] | Potency [14]

CCCN(CC1CC1)c1c([N+](=O)[O-])cc(C(F)(F)F)cc1[N+](=O)[O-]
inactive: Potency [1] | Potency [2] | Potency [3] | Potency [4] | Potency [5] | outcome [15] | Potency [7] | Potency [9] | Potency [16] | Potency [17] | Potency [10] | Potency [13] | Potency [14]
active: Potency [12] 19.3 µM

CC(C)N(CCC(C(N)=O)(c1ccccc1)c1ccccn1)C(C)C (stereo not given)
inactive: Potency [1] | Potency [2] | Potency [3] | Potency [4] | Potency [5] | Potency [6] | outcome [15] | Potency [9] | Potency [16] | Potency [17] | Potency [10] | Potency [11] | max activation [18] -7.32% | Potency [13] | Potency [14]

CC(O)(CS(=O)(=O)c1ccc(F)cc1)C(=O)Nc1ccc(C#N)c(C(F)(F)F)c1 (stereo not given)
active: Potency [12] 31.8 µM
inactive: Potency [1] | Potency [2] | Potency [3] | Potency [4] | Potency [5] | outcome [15] | Potency [7] | Potency [8] | Potency [9] | Potency [16] | Potency [10] | Potency [19] | Potency [13] | Potency [14]

Clc1cc(Cl)c(Cl)c(Cl)c1
inactive: Potency [1] | Potency [2] | Potency [3] | Potency [4] | Potency [5] | Potency [6] | outcome [15] | Potency [9] | Potency [16] | Potency [17] | Potency [10] | Potency [11] | Potency [12] | Potency [13] | Potency [14]

NCC(CC(=O)O)c1ccc(Cl)cc1 (stereo not given)
inactive: activity change, negative = cytotoxicity [1] 7.95% [at 0.349 µM] | activation [2] 1.24% [at 0.349 µM] | activity change, negative = cytotoxicity [3] -8.73% [at 0.348 µM] | activity change, negative = cytotoxicity [4] 0.204% [at 0.349 µM] | viability change, negative = cytotoxic [5] 2.11% [at 0.29 µM] | activation [15] -0.421% [at 0.29 µM] | activity, negative = inhibition [7] 7.63% [at 0.194 µM] | activation [8] -0.989% [at 0.218 µM] | activity change, negative = cytotoxicity [9] -0.756% [at 0.349 µM] | activity change, negative = cytotoxicity [17] 5.63% [at 0.349 µM] | caspase-3/7 activation [10] -0.192% [at 0.349 µM] | activity change, negative = cytotoxicity [11] 8.17% [at 0.349 µM] | activation [12] -6.38% [at 0.349 µM] | activity, negative = inhibition [13] 4.84% [at 0.435 µM] | activity change, negative = inhibition [14] 1.42% [at 0.435 µM]

CCOP(=S)(Oc1ccc([N+](=O)[O-])cc1)c1ccccc1 (stereo not given)
inactive: Potency [1] | Potency [2] | Potency [3] | Potency [5] | Potency [6] | outcome [15] | Potency [7] | Potency [8] | Potency [9] | Potency [16] | Potency [17] | Potency [10] | Potency [11] | Potency [12] | Potency [13] | Potency [14]

C[N+](C)(C)CCCl
inactive: Potency [1] | Potency [2] | Potency [3] | Potency [4] | Potency [5] | Potency [6] | outcome [15] | Potency [8] | Potency [9] | Potency [16] | Potency [17] | Potency [11] | Potency [13] | Potency [14]

O=Cc1ccc2c(c1)OCO2
inactive: Potency [1] | Potency [2] | Potency [3] | Potency [4] | Potency [5] | outcome [15] | Potency [7] | Potency [9] | Potency [16] | Potency [17] | Potency [10] | Potency [11] | Potency [13] | Potency [14]

CCCN(CCC)c1c([N+](=O)[O-])cc(S(C)(=O)=O)cc1[N+](=O)[O-]
inactive: Potency [1] | Potency [2] | Potency [3] | Potency [4] | Potency [5] | outcome [15] | Potency [9] | Potency [10] | Potency [14]
active: Potency [12] 2.43 µM

COC1=CC(=O)O[C@@H](CCc2ccccc2)C1
inactive: Potency [1] | Potency [2] | Potency [3] | Potency [4] | Potency [5] | Potency [6] | Potency [8] | Potency [9] | Potency [16] | Potency [10] | Potency [11] | Potency [13] | Potency [14]
active: Potency [12] 63.6 µM

C[C@H]1CNCCc2ccc(Cl)cc21
inactive: Potency [1] | Potency [2] | Potency [3] | Potency [5] | Potency [6] | outcome [15] | Potency [7] | Potency [8] | Potency [9] | Potency [16] | Potency [17] | Potency [11] | Potency [12] | Potency [13] | Potency [14]

CCCCCCCCOC(=O)c1ccc(C(=O)OCCCCCCCC)c(C(=O)OCCCCCCCC)c1
active: Potency [3] 27.6 µM
inactive: Potency [1] | Potency [2] | Potency [4] | Potency [6] | outcome [15] | Potency [8] | Potency [9] | Potency [16] | Potency [17] | Potency [10] | Potency [12] | Potency [13] | Potency [14]

Cc1c(F)c(F)c(COC(=O)C2C(/C=C(\Cl)C(F)(F)F)C2(C)C)c(F)c1F (stereo not given)
active: Potency [12] 13.7 µM
inactive: Potency [1] | Potency [2] | Potency [3] | Potency [4] | Potency [6] | outcome [15] | Potency [7] | Potency [8] | Potency [9] | Potency [16] | Potency [17] | Potency [10] | Potency [13] | Potency [14]
